# Measured values reported in PubChem BioAssay AID743269 (The Scripps Research Institute Molecular Screening Center, 2014).
# Values joined by “and” are separate entries in the source; they are usually repeats but may differ in a detail not shown here. Identical values can stand only once. Hit rate of the full screen: of about 370,000 compounds, about 2,400 (0.65%) were called active.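 How the source made its calls: active means inhibition above the screen-wide mean plus 3 SD (cut at about 13% in these data); inactive means the rest.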 Shown is part of a subset that was picked to be rich in actives. Some compounds were tested as several samples or in several runs, with calls that do not always agree.
# Tested on: HIV-1 integrase (with human LEDGF/p75)
# Assay: blockers of LEDGF/p75-dependent integrase strand transfer – biochemical, TR-FRET, high throughput, primary screen (AID 743269);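 further: signal is the Cy5 over europium emission ratio at 671 and 618 nm; 0% = plate median of compound wells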
# Settings: TR-FRET IN-LEDGF/p75 DNA integration, Eu/Cy5; at 3.7 µM; stronger effect = higher value
row,Structure (SMILES),inhibition
1,CCOC(=O)C1=C(C)NC2=C(C(=O)CC(C)(C)C2)C1c1ccc2c(c1)OCO2 (centres undefined),-1.19% (inactive)
2,Cc1ccc(C(=O)N/C(=C/c2cccs2)C(=O)N2CCCCC2)cc1,33% (active)
3,COc1ccc(C(=O)OCCN(C)C2CN(Cc3cn(Cc4cccc(C)c4)nn3)S(=O)(=O)C2)cc1OC (centres undefined),4.74% (inactive)
4,Fc1ccc2nc(COCc3nc4ccc(F)cc4[nH]3)[nH]c2c1,0.7% (inactive)
5,COc1ccc(C2CC=C(C(=O)O)C(c3ccccc3F)N2S(=O)(=O)c2ccc(C)cc2)cc1OC (centres undefined),-2.7% (inactive)
6,CC(=O)C1(C(=O)Nc2nccs2)CC(c2ccccc2C(F)(F)F)=NO1 (centres undefined),1.17% (inactive)
7,Cc1ccc(S(=O)(=O)N[C@H](CO)C(C)C)cc1,4.45% (inactive)
8,Cc1cc(=O)oc2c3c(cc(OCC(=O)NCC(O)c4ccccc4)c12)OC(C)(C)CC3 (centres undefined),-5.46% (inactive)
9,N[C@@H](Cc1ccccc1)C(=O)N1CCC[C@@H]1C(=O)N1CCC2CCN(S(=O)(=O)c3ccccc3)CC21 (some centres undefined),3.42% (inactive)
10,COc1ccc(CSc2nnc(-c3cccc(C)c3)n2C)cc1,1.05% (inactive)
11,O=C1OC(/C=C/c2ccccc2)=NC/1=C/c1ccco1,23.8% (active)
12,O=C(CSc1nnc(-c2ccccn2)n1-c1ccccc1)Nc1ccc2cn[nH]c2c1,3.75% (inactive)
13,CN(C)c1ccc(C(CC(=O)O)C(=O)O)cc1 (centres undefined),18.1% (active)
14,COC(=O)C12C=C3CC(c4ccccc4)=C3C(=O)N1Cc1[nH]c3ccccc3c1C2 (centres undefined),-0.02% (inactive)
15,Cc1ccc(-n2c(SCC(=O)Nc3ccc(S(=O)(=O)Nc4nccs4)cc3)nnc2-c2ccncc2)cc1,-1.61% (inactive)
16,CN(Cc1ccc(F)cc1)C(=O)CN1C(=O)c2ccccc2S1(=O)=O,18% (active)
17,O=C(CN(C(=O)c1nsc(Cl)c1Cl)c1cccc(F)c1)NC1CCCC1,-3.15% (inactive)
18,COc1ccccc1C(=O)CSc1nnc(-c2ccccn2)n1-c1ccccc1,-0.35% (inactive)
19,O=S(=O)(c1ccccc1)N1CCC(c2nc3ccccc3o2)CC1,-3.8% (inactive)
20,O=C1Nc2ccccc2OC1CC(=O)N1CCCCCCC1 (centres undefined),0.2% (inactive)
21,C=CCN1[C@H](CC(C)C)COc2cccc(N3CCCC3)c2S1(=O)=O,-3.3% (inactive)
22,CN(C)Cc1cn(-c2ccc(-c3noc4c3C(=O)N(CC(=O)N3CCOCC3)CC4)cc2)nn1,-1.95% (inactive)
23,O=C(O)c1ccc(NN=CC2=C(N3CCOCC3)/C(=C/c3ccccc3)CC2)cc1,27.7% (active)
24,CCOC(=O)c1ccc(NC(=O)CSc2ncccn2)cc1,21.2% (active)
25,CCN(C(=O)[C@@H](C1CC1)[C@@H](O)c1ccc2ccccc2c1)c1ccccc1,-2.01% (inactive)
26,Cc1cccc2cc3c(N)c(C(=O)N4CCCc5ccccc54)sc3nc12,1.54% (inactive)
27,C=CCN(C(=O)[C@@H](CCCC)[C@@H](O)c1ccc(Cl)cc1)c1ccccc1,2.74% (inactive)

row,Structure (SMILES),inhibition
1,O=C(Nc1ccc(F)cc1)c1cccnc1N1CCOCC1,1.85% (inactive)
2,CCCCNC(=O)OC1CC2CC1[C@H]1CCCCN1C2=O (some centres undefined),25.4% (active)
3,CC(O)c1nc2ccccc2n1Cc1ccc([N+](=O)[O-])cc1 (centres undefined),0.5% (inactive)
4,COC(=O)[C@H](C(C)C)N(CCc1cn(Cc2ccccc2)nn1)S(=O)(=O)c1ccc(F)cc1Br,-1.7% (inactive)
5,CN(Cc1ccccc1)C(=O)CCNC(=O)Cn1cnc2ccccc2c1=O,-0.32% (inactive)
6,CCOC(=O)c1c(C)oc2cc(Sc3ccccc3)c(O)c(O)c12,23.4% (active)
7,CCOC(=O)[C@]12CCCCC/C=C\1N(Cc1ccc(OC)cc1)C(=O)[C@H]2CC(=O)NCc1ccc(C)o1,-2.04% (inactive)
8,FC(F)(F)c1cccc(NC(=S)OC2CCC23CCC(c2ccccc2)CC3)c1 (centres undefined),2.54% (inactive)
9,CN(C)S(=O)(=O)c1cccc(C(=O)N/N=C\c2ccco2)c1,-0.56% (inactive)
10,CCOC(=O)[C@]12CCCC=C1N(CCCOC)C(=O)[C@@H]2CC(=O)N1CCOCC1,4.81% (inactive)
11,COc1ccc(C(=O)CSc2nnc(-c3cnccn3)n2-c2ccc(C)cc2)cc1,0.86% (inactive)
12,CN1C(=O)c2cc(NS(C)(=O)=O)ccc2OC[C@@H]2O[C@@H](CC(=O)NCc3ccc(-c4ccccc4)cc3)CC[C@H]21,0.81% (inactive)
13,COc1ccc(C2CC(c3cccs3)=NN2c2nc(C)c(C(C)=O)s2)cc1OC (centres undefined),-0.06% (inactive)
14,CO/N=C(\C(=O)N[C@@H]1C(=O)N2C(C(=O)O)=C(COC(C)=O)CS[C@H]12)c1csc(N)n1 (stereo in doubt),14.1% (active) and 6.2% (inactive) and 17.6% (active)
15,COc1ccc2c(C(C)c3ccc(N)cc3)cn(C)c2c1 (centres undefined),3.86% (inactive)
16,O=C(Cn1c(=O)n(Cc2ccco2)c(=O)c2ccccc21)NCC1CCCO1 (centres undefined),2.8% (inactive)
17,COc1cccc(NC(=O)COC(=O)/C=C/c2ccco2)c1,20.4% (active)
18,Cc1nc2c(C(=O)NCc3cccs3)cnn2c(C)c1Cc1ccc(F)cc1,-1.76% (inactive)
19,COC(=O)[C@]12C[C@H](CC(=O)NCc3ccccc3)C(=O)N(CCc3ccc(OC)c(OC)c3)C1=C[C@H](C(C)(C)C)O[C@@H]2C,-2.49% (inactive)
20,OCCN1CCOCCOCCN(CCO)CCN(CCO)CC1,-1.91% (inactive)
21,C=CCN1C(=O)[C@H](CC(=O)N2CCN(C(=O)OCC)CC2)[C@@]2(C(=O)OCC)CCCC=C12,-0.39% (inactive)
22,Cc1ccccc1C(=O)N1CCC(C(=O)Oc2ccc(C#N)cc2)CC1,-4.31% (inactive)
23,COC(=O)[C@]12C[C@H](CC(=O)N3CCN(C(=O)C4CC4)CC3)C(=O)N(CCC3=CCCCC3)C1=C[C@H](C(C)C)O[C@@H]2C1CC1,-2.49% (inactive)
24,O=C(Nc1cc(Cl)cc(Cl)c1)OCCN1CCCC12CCC(c1ccccc1)CC2 (centres undefined),-0.23% (inactive)
25,COc1ccc([C@H]2OC(=O)C[C@H]2C(=O)N2CCN(c3ccccc3F)CC2)cc1OC,1.9% (inactive)
26,Cc1ccccc1NC(=O)Cn1nnc(-c2ccccc2F)n1,3.47% (inactive)
27,CC(=O)NC(CC(=O)O)c1ccc(F)cc1 (centres undefined),-3.02% (inactive)

row,Structure (SMILES),inhibition
1,Cc1ccc(C)c(-c2nnc(NC(=O)CS(=O)(=O)c3ccccc3)o2)c1,-2.12% (inactive)
2,O=C1CC(c2ccc3c(c2)OCO3)N=C2N(CC3CC3)C/C(=C/c3ccccc3)N12 (centres undefined),-0.65% (inactive)
3,O=C(Nc1ccccc1C(=O)N1CCCCC1)c1ccco1,6.1% (inactive)
4,CN(O)C(=S)c1ccccc1,21.8% (active)
5,CC(=O)c1ccccc1NC(=O)COC(=O)C1COc2ccccc2O1 (centres undefined),-3.4% (inactive)
6,Cc1ccc(-c2nn(-c3ccccc3)cc2/C=C2\SC(=S)N(CCCCCC(=O)O)C2=O)o1,13.6% (active)
7,CCCC(C(=O)OCCN(CC)CC)(c1ccccc1)c1ccccc1,-3.9% (inactive)
8,Cc1cc([N+](=O)[O-])c(NC2CCCCC2)c([N+](=O)[O-])c1,0.17% (inactive)
9,COc1ccc2[nH]c3c(C)c4cc[n+](C)cc4c(C)c3c2c1,28% (active)
10,CCOC(=O)/C(C#N)=C\c1c(C)cc(C)c(COC(C)=O)c1C,15.8% (active)
11,Cc1cc(C(=O)NN=C/C=C/c2ccco2)n[nH]1,15.1% (active)
12,O=C(CN(C(=O)c1csnn1)c1ccc(Br)cc1)NC1CCCC1,1.56% (inactive)
13,CCN(CC)S(=O)(=O)c1cc(C(=O)Nc2ccccn2)ccc1C,1.24% (inactive)
14,CCOC(=O)c1ccc(NC(=O)c2c(N)n(C)c(=O)[nH]c2=O)cc1,-0.3% (inactive)
15,COc1ccc(-c2cc(-c3nnc(SCc4ccc([N+](=O)[O-])cc4)n3N)[nH]n2)cc1,-1.38% (inactive)
16,O=C(NNC(=O)c1ccccc1O)c1ccccc1O,27.2% (active)
17,COC(=O)[C@]1(C#N)CC(=O)N(CC2CCCCC2)[C@@H]1c1ccccc1,8.17% (inactive)
18,CC(=O)Nc1nc2ncccn2c1-c1ccc(C(F)(F)F)cc1,4.33% (inactive)
19,COc1cccc(N(C)C(=O)[C@@H](C)[C@@H](O)c2ccc3ccccc3c2)c1,2.81% (inactive)
20,CCC[C@H]1C(=O)CC[C@@]23CCCN2C(=O)CCC[C@@H]13,0.78% (inactive)
21,O=C(C1CCN(S(=O)(=O)c2ccccc2)CC1)N1CCN(C2CCCCC2)CC1,-2.53% (inactive)
22,COC1=C[C@H](C(=O)NCCNC(C)=O)[C@H](C)[C@@H](c2ccccc2)CC1=O,-0.49% (inactive)
23,O=C1CC[C@@]23CCCN2C(=O)CCC[C@H]3[C@H]1Cc1ccccc1,-0.34% (inactive)
24,CCCCNC(=O)C[C@H]1C(=O)N(Cc2ccc(OC)cc2)C2=CCCC[C@@]21C(=O)OCC,-5.02% (inactive)
25,CC(C)(C)c1ccc(C(=O)Nc2cc(Cl)c(Br)cc2C(=O)O)cc1,5.86% (inactive)
